Test results from PubChem BioAssay (NCATS).
Several values for one entry are separate records, joined by “and”; a condition that tells them apart may be missing. Equal values may be shown once. Inconclusive results are not listed. Activity calls are given as the source filed them. Unless noted, calls come from the whole dose curve; as a rule, active = well fitted curve in the direction sought with a large enough effect; inconclusive = small, poorly fitted or top-dose-only effect, or another doubt; inactive = no such curve, though single readings can be large; an effect the other way counts as inactive or inconclusive.

Legend:
[1] = biological target: Peroxisome proliferator-activated receptor delta (Homo sapiens) (UniProt Q03181); assay: qHTS assay for small molecule agonists of peroxisome proliferator-activated receptor delta signaling (AID 588534; calls by dose curve;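 note: 0% = DMSO basal wells and 100% = positive control agonist at 10 µM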)
Outline: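 Agonist-mode qHTS; reporter cells, 5 hrs 37 C pre-incubation; compound titration, 18 hrs 37 C; CCF4 dye, 2 hrs RT; fluorescence read. EC50/efficacy via Hill fit.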

[2] = MultiTox-Fluor Cytotoxicity Assay - LYMP1-001 - Dead Cells (AID 946)
Outline: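 Cytotoxicity as increased dead-cell protease fluorescence (bis-AAF-R110, 485/520 nm), read 60 min after MultiTox-Fluor reagent. Human lymphoblastoid line exposed 16 h; Hill-fitted AC50, with DMSO as 0% and 15 uM tetraoctylammonium bromide as 100%.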

[3] = Cell Viability - LYMP1-002 - Assay at 16 hr (AID 948);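 note: 0% = DMSO alone and full effect = 92 µM tetraoctylammonium bromide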
Outline: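 LYMP1-002 human lymphoblastoid cells, 2500/well; 5 hr 37 C; cpd 16 hr 37 C; CellTiter-Glo 30 min RT; luminescence (ATP). Concentration-response, Hill-fit AC50. Pos ctrl tetraoctylammonium bromide.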

[4] = MultiTox-Fluor Cytotoxicity Assay - LYMP1-003 - Dead Cells (AID 961); note: nearly all actives have a fitted effect of over 70% in size
Outline: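 Dead-cell protease release, detected as bis-AAF-R110 fluorescence at 485/520 nm, was measured in LYMP1-003 cells after 16 h compound treatment at 37 C. AC50 values came from Hill-modeled qHTS curves normalized to DMSO (0%) and 15 uM tetraoctylammonium bromide (100%).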

[5] = Cell Viability - LYMP1-003 - Assay at 24 hr (AID 963);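 note: plate controls were DMSO only for no effect and tetraoctylammonium bromide positive control for full effect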
Outline: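 Cytotoxicity is scored as a concentration-dependent fall in ATP-linked luciferase signal in human lymphoblastoid LYMP1-003 cells treated 24 hr at 37 C in complete culture medium.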

[6] = Cell Viability - LYMP1-003 - Assay at 40 hr (AID 964); note: series mostly up to about 92 µM; % is set by controls: 0 for no effect and ±100 for the full control effect; nearly all actives have a fitted effect of over 60% in size
Outline: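 Luminescent ATP signal (CellTiter-Glo) served as the viability read-out after 40 hr compound treatment of human lymphoblastoid LYMP1-003 cells at 37 C. Decreases in ATP were fitted with the Hill equation to give AC50.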

[7] = Cell Viability - LYMP2-003 (AID 965);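 note: cells exposed to compounds for 24 h before reading; 0% = DMSO only and full effect = 92 µM tetraoctylammonium bromide; nearly all actives have a fitted effect of over 50% in size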
Outline: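 CellTiter-Glo luminescence (cellular ATP) after 24 h compound exposure at 37 C in complete medium; 2500 cells/well, 5 h settling beforehand. Concentration-response fitted to standard Hill equation for AC50. Tetraoctylammonium bromide served as positive control.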

[8] = Cell Viability - LYMP2-004 (AID 966);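 note: plate controls were DMSO only for no effect and tetraoctylammonium bromide control for full effect; nearly all actives have a fitted effect of over 65% in size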
Outline: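 qHTS cytotoxicity: human lymphoblastoid line, 24 hr compound treatment, 37 C, complete medium. Viability read as cellular ATP via luciferase luminescence; tetraoctylammonium bromide served as positive control.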

[9] = Cell Viability - LYMP2-011 (AID 969);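 note: 0% = DMSO only and full inhibition = 92 µM tetraoctylammonium bromide; nearly all actives have a fitted effect of over 60% in size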
Outline: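 In this qHTS cytotoxicity format, compounds are tested across concentrations on human lymphoblastoid cells in complete medium for 24 hours at 37 C. Viability is taken as cellular ATP measured by luciferase luminescence.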

[10] = Cell Viability - LYMP2-015 (AID 971);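 note: 0% = DMSO only and full effect = 92 µM tetraoctylammonium bromide; nearly all actives have a fitted effect of over 55% in size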
Outline: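 Cells are seeded at 2500 per well and incubated 5 hr at 37 C. Compounds are added across a concentration series for 24 hr at 37 C. CellTiter-Glo is added, and luminescence is read after 30 min at room temperature.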

[11] = Cell Viability - LYMP2-023 (AID 975);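 note: series mostly up to about 92 µM; plate controls were DMSO only for no effect and 92 µM tetraoctylammonium bromide control for full effect; nearly all actives have a fitted effect of over 55% in size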
Outline: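 Steps: seed 2500 human lymphoblastoid cells per well, incubate 5 hr at 37 C, add compound for 24 hr at 37 C, add CellTiter-Glo, hold 30 min at room temperature, read luminescence. AC50 derived by Hill modelling.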

[12] = Cell Viability - LYMP2-025 (AID 976);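 note: series mostly up to about 92 µM; plate controls were DMSO only for no effect and tetraoctylammonium bromide control for full effect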
Outline: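 Acute cytotoxicity is scored as a concentration-dependent fall in intracellular ATP, measured by luciferase luminescence, in human lymphoblastoid LYMP2-025 cells exposed to compound for 24 hours at 37 C. AC50 values come from standard Hill fits.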

[13] = Cell Viability - LYMP2-002 (AID 977);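 note: series mostly up to about 92 µM; plate controls were DMSO only for no effect and 92 µM tetraoctylammonium bromide for full effect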
Outline: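 In this qHTS viability screen, 2500 human lymphoblastoid cells per well receive compound for 24 hr at 37 C, and luciferase-based ATP luminescence gives the viability signal. Tetraoctylammonium bromide serves as positive control.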

[14] = Cell Viability - LYMP2-006 (AID 978); note: series mostly up to about 92 µM; % is set by controls: 0 for no effect and ±100 for the full control effect; nearly all actives have a fitted effect of over 60% in size
Outline: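 qHTS, 1536-well; 2500 cells/well, 5 hr 37 C; cpd 24 hr 37 C; CellTiter-Glo 30 min RT; luminescence. Tetraoctylammonium bromide pos. ctrl. AC50 via Hill eqn.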

[15] = Cell Viability - LYMP2-008 (AID 980); note: % is set by controls: 0 for no effect and ±100 for the full control effect; nearly all actives have a fitted effect of over 60% in size
Outline: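 Cells seeded at 2500/well and rested 5 hr at 37 C; compounds added over a concentration range and incubated 24 hr at 37 C; CellTiter-Glo added, 30 min at room temperature; luminescence read and AC50 fitted with Hill model.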

[16] = Cell Viability - LYMP2-012 (AID 982);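 note: cellular ATP by luciferase luminescence where a drop means cytotoxicity; cells exposed to compound for one day before reading; 0% = DMSO only and full loss = 92 µM tetraoctylammonium bromide; nearly all actives have a fitted effect of over 55% in size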
[17] = Cell Viability - LYMP2-014 (AID 983);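 note: series mostly up to about 92 µM; plate controls were DMSO only for no effect and 92 µM tetraoctylammonium bromide for full effect; nearly all actives have a fitted effect of over 50% in size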
Outline: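 Cells are plated at 2500/well and left 5 hr at 37 C. Compounds are added across a concentration range and incubated 24 hr at 37 C in complete medium. CellTiter-Glo is added, and luminescence is read after 30 min at room temperature.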

[18] = Cell Viability - LYMP2-020 (AID 986);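 note: series mostly up to about 92 µM; plate controls were DMSO only for no effect and tetraoctylammonium bromide at 92 µM for full effect; nearly all actives have a fitted effect of over 55% in size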
Outline: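 Seed 2500 cells per well and incubate 5 hr at 37 C. Add compounds at a concentration series and incubate 24 hr at 37 C. Add CellTiter-Glo, wait 30 min at RT, read luminescence, and fit a Hill curve for AC50.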

[19] = Cell Viability - LYMP1-002 - Assay at 40 hr (AID 994)
Outline: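 Cells are plated at 2500 per well and rested 5 hr at 37 C. Compounds are added and incubated 40 hr at 37 C. CellTiter-Glo reagent is added for 30 min at room temperature before luminescence is read.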

[20] = biological target: Retinoic acid receptor RXR-alpha (Homo sapiens) (UniProt P19793); assay: qHTS assay for small molecule antagonists of retinoid X receptor alpha signaling (AID 588546; active = well fitted inhibition curve with a large enough effect in the signal ratio, with a control signal flat, not every such curve was filed as active; the % refers to the signal ratio;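 note: cells stimulated with 9-cis-retinoic acid as agonist; % is set by controls: 0 for no effect and ±100 for the full control effect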); settings: HEK293T RXRa-UAS-bla, beta-lactamase ratio, antagonist mode
Outline: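 Beta-lactamase reporter inhibition, read as CCF4 fluorescence ratio (ex 405, em 460/530 nm) after 2 h at RT. HEK293T UAS-bla cells, 2500/well, were stimulated with 9-cis-RA at 500 or 100 nM final alongside test compound for 18 h at 37 C.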

Retinoic acid receptor RXR-alpha (Homo sapiens), sequence (P19793 whole entry, looked up): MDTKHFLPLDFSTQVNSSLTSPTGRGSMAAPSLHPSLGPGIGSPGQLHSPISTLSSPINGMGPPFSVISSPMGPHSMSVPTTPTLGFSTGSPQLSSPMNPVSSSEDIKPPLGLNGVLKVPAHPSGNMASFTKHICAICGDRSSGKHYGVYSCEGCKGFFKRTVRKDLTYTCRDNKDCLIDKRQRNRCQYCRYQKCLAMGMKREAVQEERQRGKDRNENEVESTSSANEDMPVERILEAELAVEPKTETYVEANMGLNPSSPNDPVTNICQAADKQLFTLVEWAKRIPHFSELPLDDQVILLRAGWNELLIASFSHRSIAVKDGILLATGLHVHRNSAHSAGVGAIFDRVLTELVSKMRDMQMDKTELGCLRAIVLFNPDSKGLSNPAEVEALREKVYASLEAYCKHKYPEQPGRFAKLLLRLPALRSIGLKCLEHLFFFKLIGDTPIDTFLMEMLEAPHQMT
Peroxisome proliferator-activated receptor delta (Homo sapiens), sequence (Q03181 whole entry, looked up): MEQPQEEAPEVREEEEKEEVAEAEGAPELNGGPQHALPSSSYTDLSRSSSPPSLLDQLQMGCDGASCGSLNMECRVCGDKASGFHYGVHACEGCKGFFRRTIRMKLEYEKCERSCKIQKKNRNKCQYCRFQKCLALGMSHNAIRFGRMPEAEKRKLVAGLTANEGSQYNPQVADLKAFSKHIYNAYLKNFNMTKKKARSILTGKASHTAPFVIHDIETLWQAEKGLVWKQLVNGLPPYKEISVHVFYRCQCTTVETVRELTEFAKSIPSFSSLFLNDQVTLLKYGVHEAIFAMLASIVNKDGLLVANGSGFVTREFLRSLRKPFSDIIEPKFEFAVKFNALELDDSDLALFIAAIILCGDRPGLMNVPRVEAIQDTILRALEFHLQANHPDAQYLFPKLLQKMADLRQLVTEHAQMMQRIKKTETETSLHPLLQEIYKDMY

COc1ccc(/C=C/c2cc(OC)cc(=O)o2)cc1
inactive: outcome [1]

Oc1cccc(O)c1O
inactive: outcome [1]

C=C(C)C1CC=C(C)C(O)C1 (centres undefined)
inactive: outcome [1]

COC1=CC(=O)O[C@@H](/C=C/c2ccc3c(c2)OCO3)C1
inactive: Potency [2] | Potency [3] | Potency [4] | Potency [5] | Potency [6] | Potency [7] | Potency [8] | Potency [9] | Potency [10] | Potency [11] | Potency [12] | Potency [13] | Potency [14] | Potency [15] | Potency [16] | Potency [17] | Potency [18] | Potency [19] | outcome [1] | max response [20] -29.4%

CCCCCCCCCCCC(=O)O
inactive: outcome [1]

O=C=NC1CCCCC1
inactive: Potency [2] | Potency [3] | Potency [4] | Potency [5] | Potency [6] | Potency [7] | Potency [8] | Potency [9] | Potency [10] | Potency [11] | Potency [12] | Potency [13] | Potency [14] | Potency [15] | Potency [16] | Potency [17] | Potency [18] | Potency [19] | outcome [1] | max response [20] 12.3% and -18.1%

C=C(C)[C@H]1CC=C(C)C(=O)C1
inactive: outcome [1]

CC1=CCC2CC1C2(C)C (centres undefined)
inactive: outcome [1]

C=CC1CC=CCC1 (centres undefined)
inactive: Potency [2] | Potency [3] | Potency [4] | Potency [5] | Potency [6] | Potency [7] | Potency [8] | Potency [9] | Potency [10] | Potency [11] | Potency [12] | Potency [13] | Potency [14] | Potency [15] | Potency [16] | Potency [17] | Potency [18] | Potency [19] | outcome [1] | max response [20] 12.3% and -16.5%

C=CCc1ccc(OC)c(OC)c1
inactive: outcome [1]

C=CC(N)=O
inactive: Potency [2] | Potency [3] | Potency [4] | Potency [5] | Potency [6] | Potency [7] | Potency [8] | Potency [9] | Potency [10] | Potency [11] | Potency [12] | Potency [13] | Potency [14] | Potency [15] | Potency [16] | Potency [17] | Potency [18] | Potency [19] | outcome [1] | max response [20] 17% and -9.44% and -5.75%

Nc1ccccc1Cl
inactive: Potency [2] | Potency [3] | Potency [4] | Potency [5] | Potency [6] | Potency [7] | Potency [8] | Potency [9] | Potency [10] | Potency [11] | Potency [12] | Potency [13] | Potency [14] | Potency [15] | Potency [16] | Potency [17] | Potency [18] | Potency [19] | outcome [1] | max response [20] 23.6%

CC(C)(C)OOC(C)(C)C
inactive: Potency [2] | Potency [3] | Potency [4] | Potency [5] | Potency [6] | Potency [7] | Potency [8] | Potency [9] | Potency [10] | Potency [11] | Potency [12] | Potency [13] | Potency [14] | Potency [15] | Potency [16] | Potency [17] | Potency [18] | Potency [19] | outcome [1] | max response [20] 11.6%

Clc1cccc(C(Cl)(Cl)Cl)n1
inactive: Potency [2] | Potency [3] | Potency [4] | Potency [5] | Potency [6] | Potency [7] | Potency [8] | Potency [9] | Potency [10] | Potency [11] | Potency [12] | Potency [13] | Potency [14] | Potency [15] | Potency [16] | Potency [17] | Potency [18] | Potency [19] | max response [20] 0.436% and 2.35%

Brc1ccccc1
inactive: Potency [2] | Potency [3] | Potency [4] | Potency [5] | Potency [6] | Potency [7] | Potency [8] | Potency [9] | Potency [10] | Potency [11] | Potency [12] | Potency [13] | Potency [14] | Potency [15] | Potency [16] | Potency [17] | Potency [18] | Potency [19] | outcome [1] | max response [20] -1.11% and -6.34%

C[C@]12CC[C@H]3[C@@H](CCC4=CC(=O)CC[C@@]43C)[C@@H]1CC[C@@H]2O
inactive: Potency [2] | Potency [3] | Potency [4] | Potency [5] | Potency [6] | Potency [7] | Potency [8] | Potency [9] | Potency [10] | Potency [11] | Potency [12] | Potency [13] | Potency [14] | Potency [15] | Potency [16] | Potency [17] | Potency [18] | Potency [19] | outcome [1]

Clc1nc(Cl)nc(Cl)n1
inactive: Potency [2] | Potency [3] | Potency [4] | Potency [5] | Potency [6] | Potency [7] | Potency [8] | Potency [9] | Potency [10] | Potency [11] | Potency [12] | Potency [13] | Potency [14] | Potency [15] | Potency [16] | Potency [17] | Potency [18] | Potency [19] | outcome [1] | max response [20] 12.3% and -0.616%

c1ccc2c(c1)CCCC2
inactive: Potency [2] | Potency [3] | Potency [4] | Potency [5] | Potency [6] | Potency [7] | Potency [8] | Potency [9] | Potency [10] | Potency [11] | Potency [12] | Potency [13] | Potency [14] | Potency [15] | Potency [16] | Potency [17] | Potency [18] | Potency [19] | max response [20] 7.45%
